# High-throughput results: PubChem BioAssay, several laboratories
# Autophagy mod = alters autophagy in cells; AID 463193; hit rate 0.98% among 190,000; MEF GFP-LC3 puncta imaging; test concentration mostly 10 µM; calls only at 10 µM (by protocol);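 active means percentage of spot-positive cells more than 3 SD above its plate mean, without a fluorescence outlier flag or 80% toxicity; inconclusive means no clear call, values can overlap the other calls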;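 further: spot-positive cell cutoff set from DMSO-treated cells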
# INS promoter inh = TRM-6 insulin promoter activity inhibition; TRM-6 cells (human fetal islet line), insulin promoter-eGFP reporter, imaging; reporter expression induced with tamoxifen; inhibition, % at 2 µM; hit rate 0.9% among 130,000; AID 1273;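 active means inhibition above the mean plus 3 SD, with well images judged a real hit on visual review, cut at about 60% in these data, passing the limit was not always enough; inconclusive means inhibition over the cutoff but images rejected on review; inactive means inhibition not above the cutoff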
# Ins promoter up = MIN6 insulin promoter up-regulation. MIN6 insulin promoter-GFP reporter, high-content imaging; hits give high values. z-score at 5 µM. hit rate 0.3% among 190,000. AID 1625;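 active means z-score above 3 at 5 µM with at least 500 cells counted in the well; inconclusive means wells under 500 cells, flagged as cytotoxic or low count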
# eIF4E 4G PPI = inhibitors of eIF4E and eIF4G interaction in translation initiation. P63073+Q04637. TR-FRET eIF4E-eIF4GI(517-606) binding, 2 h. inhibition, % at 21.7 µM. hit rate 0.37% among 220,000;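 active means inhibition above about 30%, limit read from the data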;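 further: 0% = full FRET control wells and 100% = background wells lacking eIF4GI fragment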
# PERK inhibitor = human PERK inhibition, primary cell-based screen; Q9NZJ5; AID 1416; CHO PERK-DD fusion, SEAP luminescence translation reporter; inhibition, % at 5.6 µM; hit rate 0.17% among 220,000;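 active means inhibition above the mean inhibition of all tested compounds plus 3 SD, set separately per screening campaign, cut at about 2.9% in these data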;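 further: PERK kinase domain activated by AP20187 dimerizer at 100 nM; 0% = DMSO with dimerizer and 100% = rapamycin at 8.4 µM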
# Starred values were filed as active, the others as inactive; i = inactive; ? = inconclusive; . = no result given; + = active, no number; [ ] = another dose, or the depositor's remark. This is a sample that favours compounds with a hit; in the whole collection about 2% have one here.
SMILES,Autophagy mod,INS promoter inh,Ins promoter up,eIF4E 4G PPI,PERK inhibitor
CCc1ccc(NC(=O)CS(=O)CC(=O)NC(C)CCc2ccco2)cc1 (centres undefined),+,.,.,-0.3,-0.4
COCC(C)n1c(SCc2cc(=O)n3cc(C)ccc3n2)nc2ccccc2c1=O (centres undefined),i,-8.3,-0.77,-0.7,-0.2
CCC(NC(=O)NCc1ccc2c(c1)OCO2)(C(F)(F)F)C(F)(F)F,i,58.8,0.11,4.6,0.5
CCNc1nc(N)nc(-c2cc(Cl)ccc2O)n1,i,61.5*,-0.87,3.6,0.4
Nc1nc(SCc2ccccc2Cl)nc2nc3c(cc12)CCCC3,i,.,-0.17,1.9,1.4
CC1CCCC(NC(=O)CSc2ccc(F)cc2)C1C (centres undefined),i,7.1,0.94,-1.1,0.3
CCn1c(SCC(=O)N2CCN(C(=O)c3ccco3)CC2)nnc1C(C)C,i,.,-0.29,0.5,1.3
Cc1ccc(-c2ccc(/C=C3\SC(N4CCOCC4)=NC3=O)o2)cc1,+,-77.8,-0.35,5.9,-0.5
CC(CN1C(C)CCCC1C)OC(=O)c1ccccc1Cl (centres undefined),i,.,-0.1,0.0,0.1
O=[N+]([O-])c1cccc(-c2nc(-c3cccs3)c(-c3cccs3)[nH]2)c1,i,23.3,-0.72,5.3,0.4
O=c1cnnc(N/N=C/c2cccs2)[nH]1,.,.,.,-3.7,4.0*
Cc1c(Cl)c(C(F)(F)F)nn1CC(=O)N1CCSCC1,i,100.0*,0.58,-0.6,0.7
CC1Cn2c(nnc2-c2cccc(Cl)c2)S1 (centres undefined),.,.,0.14,-4.6,0.9
O=C(NCc1ccc(F)cc1)C1CCN(S(=O)(=O)N2CCOCC2)CC1,i,.,-0.51,-1.5,1.3
CC(=O)c1c(C)[nH]c(C(=O)CSc2nc3ccc(C)cc3[nH]2)c1C,i,15.4,0.36,-2.1,-0.5
COc1ccc(C(=O)O)cc1S(=O)(=O)NC(C)C,.,.,0.25,-1.3,0.9
Cc1ncc2c(c1OC(=O)c1ccccc1)COC(C)(C)OC2,i,-19.4,-0.81,1.3,0.4
CCOc1ccc(-n2cc(C(=O)Nc3cccc(OC)c3)c3cc(OC)c(OC)cc3c2=O)cc1,i,35.1,-1.21,-1.4,-1.3
CN(c1cccc(Cl)c1)S(=O)(=O)c1cccc(C(=O)Nc2nc3ccccc3[nH]2)c1,i,.,-1.62,2.9,-1.5
COc1ccc(CNC(=O)c2cccc(-c3ccc(C)c4ccccc34)n2)cc1,i,-4.8,-0.59,-0.1,-0.7
N=C1/C(=C\c2ccc(-c3cccc(C(=O)O)c3)o2)C(=O)N=C2SC=C(c3ccccc3)N12,.,.,0.04,64.7*,0.1
O=c1c(C=Nc2cccc(C(F)(F)F)c2)c[nH]n1-c1cccc(Cl)n1,i,60.0,0.6,-26.0,4.3*
c1cncc(Nc2nc(-c3ccncc3)cs2)c1,i,4.3,0.24,-4.0,-0.2
O=C1/C(=C/c2ccc(N3CCCC3)cc2)NC(=S)N1C1CC1,+,-185.7,.,2.3,1.4
Cn1ccc(=S)c2ccccc21,i,88.9*,.,-0.4,0.9
SMILES,Autophagy mod,INS promoter inh,Ins promoter up,eIF4E 4G PPI,PERK inhibitor
CCOc1cc(C)c(S(=O)(=O)Nc2ccc3cn[nH]c3c2)cc1C,i,.,4.24*,-6.8,0.6
O=C(NC(=S)Nc1ccc(N2CCOCC2)cc1)c1cncc(Br)c1,i,66.7*,0.18,2.0,-0.3
CCOc1cc(C2c3c(oc4cc(C)c(Cl)cc4c3=O)C(=O)N2Cc2ccco2)ccc1O (centres undefined),+,7.1,-0.1,9.9,-2.2
C=CCOc1ccc2nc(NC(=O)OC)[nH]c2c1,+,.,-1.69,10.8,0.1
C#Cc1ccc([C@@H]2C=C(C(=O)N3CCN(Cc4ccc5c(c4)OCO5)CC3)O[C@H](OCCCCO)C2)cc1,i,.,-0.53,-4.4,1.0
COC(=O)CCCC1=CC2=C(c3ccccc3)C(=O)C(C)(OC(=O)C3CCCC3)C(=O)C2=CN1C(CO)CO (centres undefined),.,.,-0.59,0.8,.
CC(=O)NCc1cn2c(C)csc2n1,.,.,1.78,2.9,1.0
Cc1[nH]n(-c2ccccc2)c(=O)c1C=Nc1cccc2cccnc12,+,-73.7,-0.82,3.9,0.3
COc1ccc(N=c2oc3ccccc3cc2C(=O)Nc2ccccn2)cc1OC,+,28.6,0.03,-3.0,0.9
CC1=Nc2ccccc2/C1=C/c1nc(-c2ccc(C)s2)oc1O,i,5.6,1.35,-4.8,0.5
Cc1cccc(/C=N/n2c(C)nnc2C)c1,i,-24.3,-0.81,3.3,3.1*
